Test systems include NCI-H23 lung; NCI-H226 lung; NCI-H322M lung; HOP-62 NSCLC; NCI-H460 lung; HOP-92 NSCLC; NCI-H522 lung; A549/ATCC NSCLC; 786-0 renal; COLO 205 colon; DU-145 prostate; K-562 leukemia; MALME-3M melanoma; MDA-MB-231 breast; RXF 393 renal; SF-268 CNS; SF-295 CNS; SF-539 CNS; UACC-257 melanoma; M14 melanoma.
What all share (experiment): NCI-60 one-dose screen, 48 h (100 = growth as untreated, 0 = no growth, -100 = all killed)
Holding throughout (details): 10 µM unless noted

Compounds without any hit were thinned out: in the full panel of roughly 83,000, 20% have a hit.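 Step 1: grow cells in 96-well plates. Step 2: add test compound at a single concentration. Step 3: incubate 48 h. Step 4: record percent growth.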 A number with no mark means an inactive call. Activity calls are given as the source filed them. The calls were made as follows: active = growth percent below 10; inactive = the rest.

Turning to `COc1ccc(CNC(=O)C(=O)[C@H](Cc2ccccc2)NC(=O)c2[nH]c3ccccc3c(=O)c2C)cc1`, the growth with NCI-H23 lung is 101%; with NCI-H226 lung it was 103%; with NCI-H322M lung, 96.8%; with HOP-62 NSCLC it was 102%; in the experiment on NCI-H460 lung, 108%; in the experiment with HOP-92 NSCLC it was 117%. Further, the growth was 96.4% in the experiment on NCI-H522 lung; 95.6% in the experiment with A549/ATCC NSCLC; 102% with 786-0 renal; 113% in the experiment on COLO 205 colon; 104% in the experiment with DU-145 prostate; 92.9% in the experiment with K-562 leukemia. For the same compound, the growth in the experiment with MALME-3M melanoma was 107%; in the experiment with MDA-MB-231 breast it was 95.6%; in the experiment with RXF 393 renal it was 104%; in the experiment on SF-268 CNS, 101%; in the experiment with SF-295 CNS it was 103%; with SF-539 CNS it was 98.7%. Besides, the values for the growth in the experiment on UACC-257 melanoma and with M14 melanoma were 98.9% and 99.6%, respectively.

As for `C(=N/Nc1ncnc2nc[nH]c12)/c1ccccn1`, the growth in the experiment on NCI-H23 lung was 47.6%; in the experiment on NCI-H226 lung, 39.9%; in the experiment on NCI-H322M lung it was 22.4%; with HOP-62 NSCLC it was 23.6%; in the experiment on NCI-H460 lung, 55.8%; in the experiment with HOP-92 NSCLC, 19.4%. Besides, the growth was 35.7% in the experiment with NCI-H522 lung; 35.2% in the experiment on A549/ATCC NSCLC; 21.4% in the experiment on 786-0 renal; 26.1% in the experiment on COLO 205 colon; 32.1% in the experiment on DU-145 prostate; 24.8% in the experiment on K-562 leukemia. Further, the growth in the experiment with MALME-3M melanoma was 46.4%; with MDA-MB-231 breast, 53.7%; with RXF 393 renal it was 66.8%; in the experiment on SF-268 CNS it was 26.6%; with SF-295 CNS, 20.1%; in the experiment on SF-539 CNS, 20.6%. In addition, the growth in the experiment on UACC-257 melanoma was 51.5%; in the experiment on M14 melanoma it was 14.2%.

For the compound `O=[N+]([O-])c1ccccc1NCSc1ccc(Cl)cc1`, the growth is 91.2% in the experiment on NCI-H23 lung; 91% in the experiment on NCI-H226 lung; 98.1% in the experiment with NCI-H322M lung; 124% in the experiment on HOP-62 NSCLC; 95.8% in the experiment with NCI-H460 lung; 78.3% in the experiment with HOP-92 NSCLC. The growth in the experiment with NCI-H522 lung is 90.7%; in the experiment with A549/ATCC NSCLC, 91.3%; with 786-0 renal, 87.6%; in the experiment with COLO 205 colon, 116%; in the experiment on DU-145 prostate it was 102%; with K-562 leukemia, 93.1%. The growth is 87.5% in the experiment with MALME-3M melanoma; 90% in the experiment on MDA-MB-231 breast; 88.9% with RXF 393 renal; 84.2% with SF-268 CNS; 77.4% in the experiment on SF-295 CNS; 107% in the experiment on SF-539 CNS. In addition, the growth is 95.8% with UACC-257 melanoma and 102% with M14 melanoma.

In the case of `CCCCN(C)N=Nc1ccc(C(N)=O)cc1`, the growth in the experiment on NCI-H23 lung is 102%; in the experiment on NCI-H226 lung, 124%; in the experiment on NCI-H322M lung, 105%; in the experiment with HOP-62 NSCLC, 122%; in the experiment with NCI-H460 lung it was 104%; with HOP-92 NSCLC, 103%. In addition, the growth in the experiment on NCI-H522 lung is 109%; in the experiment with A549/ATCC NSCLC it was 97.3%; with 786-0 renal, 106%; in the experiment with COLO 205 colon, 110%; with DU-145 prostate, 113%; with K-562 leukemia, 116%. The growth was 111% with MALME-3M melanoma; 106% with MDA-MB-231 breast; 150% with RXF 393 renal; 108% in the experiment on SF-268 CNS; 101% with SF-295 CNS; 107% in the experiment with SF-539 CNS. The growth in the experiment with UACC-257 melanoma is 105%; in the experiment with M14 melanoma, 102%.

As to `CCOC(=O)c1cn2ncnc(Oc3ccc(NC(=O)NCCN4CCOCC4)c(Cl)c3)c2c1C`, the growth is 99.6% in the experiment on NCI-H23 lung; 92.9% in the experiment on NCI-H226 lung; 88.7% with NCI-H322M lung; 87.1% with HOP-62 NSCLC; 100% in the experiment on NCI-H460 lung; 91.7% in the experiment on HOP-92 NSCLC. Moreover, the growth is 93.9% in the experiment with NCI-H522 lung; 99.2% in the experiment with A549/ATCC NSCLC; 102% in the experiment on 786-0 renal; 100% in the experiment with COLO 205 colon; 109% in the experiment on DU-145 prostate; 98.3% with K-562 leukemia. Moreover, the growth in the experiment with MALME-3M melanoma is 91.5%; in the experiment with MDA-MB-231 breast, 100%; in the experiment with RXF 393 renal, 94.2%; in the experiment with SF-268 CNS it was 94.9%; in the experiment with SF-295 CNS, 98.4%; in the experiment on SF-539 CNS, 95.6%. Besides, the growth was 95.8% in the experiment with UACC-257 melanoma and 91.3% in the experiment with M14 melanoma.

Consider `C#C[C@]1(O)CC[C@H]2[C@@H]3CC=C4c5sc(Nc6cc(F)ccc6F)nc5CC[C@]4(C)[C@H]3CC[C@@]21C`, for which the growth with NCI-H23 lung is 4.23% (active); in the experiment with NCI-H226 lung it was 49%; in the experiment with NCI-H322M lung, 50.9%; in the experiment on HOP-62 NSCLC, 0.529% (active); in the experiment on NCI-H460 lung it was -54.4% (active); in the experiment with HOP-92 NSCLC, 13.1%. Also, the growth is 1.36% (active) with NCI-H522 lung; 56.7% in the experiment on A549/ATCC NSCLC; -71.9% (active) in the experiment on 786-0 renal; 8.29% (active) with COLO 205 colon; -30.6% (active) in the experiment with DU-145 prostate; 4.14% (active) with K-562 leukemia. In addition, the growth with MALME-3M melanoma is -19.9% (active); in the experiment on MDA-MB-231 breast it was -20.6% (active); in the experiment with RXF 393 renal it was -58.5% (active); in the experiment on SF-268 CNS, 0.557% (active); in the experiment on SF-295 CNS, -41.9% (active); in the experiment on SF-539 CNS, -88.7% (active). The results for the growth in the experiment on UACC-257 melanoma and in the experiment on M14 melanoma were 0.483% (active) and -22.1% (active), respectively.

Take `COc1cc(C(=O)N/N=C/c2cc3cc(OCc4ccccc4)ccc3nc2OC)cc(OC)c1OC`: the growth in the experiment with NCI-H23 lung is 90.2%; with NCI-H226 lung, 78.4%; in the experiment on NCI-H322M lung it was 98%; in the experiment on HOP-62 NSCLC, 83%; in the experiment with NCI-H460 lung it was 78.7%; in the experiment on HOP-92 NSCLC, 66.7%. The growth in the experiment with NCI-H522 lung is 70.2%; with A549/ATCC NSCLC, 82.2%; with 786-0 renal it was 85.5%; in the experiment with COLO 205 colon, 102%; with DU-145 prostate, 102%; in the experiment with K-562 leukemia, 74.6%. Besides, the growth in the experiment on MALME-3M melanoma is 110%; with MDA-MB-231 breast, 94.7%; in the experiment with RXF 393 renal, 79.6%; with SF-268 CNS, 79.7%; in the experiment with SF-295 CNS, 98.4%; with SF-539 CNS it was 85.8%. Also, the figures for the growth in the experiment on UACC-257 melanoma and with M14 melanoma were 79.2% and 83.4%, respectively.

Consider `CCOC(=O)Cn1c(C)c(/C=N/NC(=O)c2cc3c(ccc4ccccc43)o2)c2ccccc21`, for which the growth in the experiment with NCI-H23 lung is 27.7%; in the experiment with NCI-H226 lung, 19.4%; in the experiment with NCI-H322M lung, 41.5%; with HOP-62 NSCLC, 26.5%; in the experiment with NCI-H460 lung it was 5.99% (active); with HOP-92 NSCLC it was 60.5%. Moreover, the growth was -25.5% (active) with NCI-H522 lung; 21.8% with A549/ATCC NSCLC; 20.7% with 786-0 renal; -39.9% (active) with COLO 205 colon; 11.2% in the experiment with DU-145 prostate; 10.9% in the experiment on K-562 leukemia. The growth is 70.8% in the experiment on MALME-3M melanoma; 38.8% in the experiment on MDA-MB-231 breast; -11.1% (active) in the experiment on RXF 393 renal; 35.7% in the experiment with SF-268 CNS; 19.3% in the experiment on SF-295 CNS; -14.1% (active) in the experiment with SF-539 CNS. Also, the growth with UACC-257 melanoma was 41.5%; in the experiment with M14 melanoma, 16.8%.

Values taken from PubChem BioAssay (NCI).
